Assay results: PubChem BioAssay AID2242 (National Center for Advancing Translational Sciences (NCATS), 2010)
The campaign covered roughly 200,000 compounds. About 720 (0.36%) were called active. Another 8% or so got no clear call; they are omitted. Calls come from the whole dose curve; as a rule, active = well fitted activation curve with a large enough effect; inconclusive = small, poorly fitted or top-dose-only effect, or effect the other way, or another doubt; inactive = flat fitted curve, though single readings scatter. The list shows a part of the results.

The molecules below were run against Lysosomal alpha-glucosidase (Homo sapiens) (UniProt P10253) (assay: qHTS Assay for Activators of Human alpha-Glucosidase as a Potential Chaperone Treatment of Pompe Disease). Details: purified enzyme, 4-MU-alpha-glucoside fluorescence, 20 min; series mostly up to 76.9 µM.
Description: NIH Chemical Genomics Center [NCGC] NIH Molecular Libraries Probe Production centers Network [MLPCN] MLPCN Grant: 1R03MH084841-01 Assay Submitter (PI): Wei Zheng NCGC Assay Overview: Alpha-glucosidase is responsible for hydrolysis of terminal, non-reducing 1,4-linked alpha-D-glucose residues with release of alpha-D-glucose. It is a lysosomal hydrolase that is required for the degradation of a small percentage (1-3%) of cellular glycogen in human. Deficiency of this enzyme results in glycogen-storage disease type II (GSDII), also referred to as Pompe disease, an autosomal recessive disorder. Structurally normal glycogen is accumulated in lysosomes and cytoplasm in affected patients, primarily in muscle tissues. Excessive glycogen storage within lysosomes may interrupt normal functioning of other organelles and leads to cellular injury. In turn, this leads to enlargement and dysfunction of the entire organ involved (eg, cardiomyopathy and muscle weakness). It has reported that the improper folding and trafficking of alpha-glucosidase resulting from the genetic mutations may account for a significant number of Pompe patients. […] We optimized this alpha-glucosidase assay in 1536-well plate format for identifying the novel small molecule inhibitors with the structures other than the sugar analogs in order to develop the new pharmacological chaperones, but are also able to detect potential activators. In conjunction with assays against alpha-galactosidase (AID 1467), fluorogenic false positive compounds can be identified.
NCGC Assay Protocol Summary: This is a fluorogenic enzyme assay with 4-methylumbelliferyl-alpha-D-[…] as the substrate and human alpha-glucosidase as the enzyme preparation. Upon the hydrolysis of this fluorogenic substrate, the resulting product, 1. 4-methyllumbelliferone, can be excited at 365 nm and emits at 440 nm which can be detected by a standard fluorescence plate reader. Data were normalized to the controls for basal activity (without enzyme) and 100% activity (with enzyme). In the AC50 values were determined from concentration-response data modeled with the standard Hill equation. Assay buffer: 50 mM citric acid (titrated with potassium phosphate to pH 5.0), 0.005% Tween-20, pH 5.0. (pH 5.0 is an optimal condition for this enzyme assay) 1536-well assay protocol for the human alpha-glucosidase: (1) Add 2 ul/well of enzyme (4 nM final) (2) Add 23 nL compounds in DMSO solution. The final titration was 0.7 nM to 77 uM. (3) Add 1 ul of substrate (400 uM final) (4) Incubate at room temperature for 20 min. (5) Add 2 ul stop solution (1M NaOH and 1M Glycine mixture, pH 10) (6) Detect the assay plate in a ViewLux plate reader (PerkinElmer) with Ex=365 nm and Em=440nm. Keywords: Alpha-glucosidase, Pompe Disease, pharmacological chaperone, chaperone therapy, high throughput screening, alpha-glucosidase inhibitor, MLSMR, MLSCN, NIH Roadmap, qHTS and NCGC
Note: nearly all actives have a fitted effect of over 80% in size.
Potency is the fitted concentration of half-maximal effect.

Potency, active:
CCc1nnc(NC(=O)CSc2nc(C)c3c(c2C#N)CCCC3)s1 35.5 µM, N#Cc1c(C(F)(F)F)cc(-c2ccccc2)[nH]c1=O 35.5 µM, CCOC(=O)CCc1c(C)c(C#N)c2[nH]c3ccccc3n2c1=O 31.6 µM, O=C(NC1CCC(O)CC1)c1cc(-c2ccco2)nc2ccccc12 (stereo not given) 39.8 µM, Nc1c(C(=O)NCC2CCCO2)c2nc3ccccc3nc2n1-c1ccccc1 (stereo not given) 35.5 µM, CCN1CCN(C(c2cc3cc4c(cc3[nH]c2=O)OCO4)c2nnnn2C(C)(C)CC)CC1 (stereo not given) 39.8 µM, Fc1ccc(-n2c(-c3cccs3)nc3nc4ccccc4nc32)cc1 3.55 µM, COC(=O)c1c(N)n(-c2ccc(NC(C)=O)cc2)c2nc3ccccc3nc12 28.2 µM, CCOC(=O)C1CCN(C(=O)c2cc3c(=O)n4ccccc4nc3n2C)CC1 39.8 µM, COc1ccc(F)cc1CN1CCN(c2cc(C)nc3c4c(C)cc(C)nc4nn23)CC1 35.5 µM, COc1cccc(-c2cc3nc(-c4ccccc4)cc(N4CCC5(CC4)OCCO5)n3n2)c1 39.8 µM, CCCc1cc(=O)[nH]c(SCC(=O)c2cc(C)n(CCC)c2C)n1 39.8 µM, C=CCNc1nc(N)c(C(=C(C#N)C#N)c2ccccc2)s1 35.5 µM, O=C(CN1C(=O)/C(=C\c2cccc(Cl)c2)Oc2ccccc21)N1CCN(c2ccccn2)CC1 3.98 µM, COCCCn1c(=N)c(C(=O)NCC2CCCO2)cc2c(=O)n3cccc(C)c3nc21 (stereo not given) 35.5 µM, O=c1[nH]cnc2nc(-c3ccccc3)c(-c3ccccc3)nc12 35.5 µM, CCC(=O)Nc1c(C#N)c2nc3ccccc3nc2n1-c1ccccc1C 39.8 µM, Cc1cc(=O)oc2cc(OC(=O)c3nn(C(C)C)c(=O)c4ccccc34)ccc12 35.5 µM, COC(=O)Cc1c(C)c2ccc(OC(=O)c3ccco3)cc2oc1=O 35.5 µM, Cc1cccc(C2=NN(c3ccc(Br)cc3)[C@@H](C(=O)N3CCOC3=O)[C@@H]2c2ccc(F)cc2)c1 31.6 µM, C=CCSc1nnc(-c2cc3c(s2)-c2ccccc2CC3)o1 25.1 µM, Cc1cc(C)n(-c2nc3ccccc3[nH]c2=O)n1 39.8 µM, CNc1nnc(-c2ccc(N(C)C)cc2)s1 35.5 µM, COC(=O)Cc1c(C)c2ccc(OC(=O)c3ccccc3)cc2oc1=O 35.5 µM, CCOC(=O)C1=C(C)NC2=C(C(=O)CCC2)C1c1cn(Cc2ccc(Cl)cc2Cl)nc1-c1ccccc1 (stereo not given) 31.6 µM, CSc1nnc(-c2cccn(Cc3cccc(Cl)c3)c2=O)o1 28.2 µM, CCOP(=O)(OCC)C(NC(=O)c1cccs1)C(F)(F)F (stereo not given) 31.6 µM, CN1c2ccccc2-c2nc3ccccc3n2C1c1cccs1 (stereo not given) 35.5 µM, Cc1cc(NCCCn2ccnc2)n2c(nc3ccccc32)c1C#N 35.5 µM, O=C(Nc1c2ccccc2nc2ccccc12)C(Cl)(Cl)Cl 35.5 µM, N#Cc1c(-c2cccc(Br)c2)cc(-c2ccco2)[nH]c1=O 39.8 µM, COC(=O)C1=CN(C)C=C(C(=O)OC)C1c1ccccc1Cl 31.6 µM, COc1cc(C(=O)Nc2cc(-c3cn4cccnc4n3)ccc2C)cc(OC)c1OC 35.5 µM, Nc1c(C(=O)OCC2CCCO2)c2nc3ccccc3nc2n1C1CCCC1 (stereo not given) 39.8 µM, Cc1cccn2c(=O)c3cc(C(=O)N4CCN(C(=O)c5ccco5)CC4)n(C)c3nc12 35.5 µM, N=c1oc2cc(O)ccc2cc1C(=O)Nc1nc2ccccc2s1 35.5 µM, Cc1ccc(-n2c3nc(=O)[nH]c(=O)c-3cc3c(C)nn(-c4ccccc4)c32)c(C)c1 25.1 µM, CC1(C)CN(c2ccc(-c3ccnc4ncnn34)cc2)C1=O 28.2 µM, CC(C)Cn1c(-c2cccs2)nc2nc3ccccc3nc21 35.5 µM, Cc1cccn2c(=O)c3cc(C(=O)NCCCN4CCCC4=O)n(C)c3nc12 35.5 µM, C=CCn1c(-c2ccc(OC)cc2)nc2nc3ccccc3nc21 35.5 µM, COc1cc2nc(N(C)CCCNC(=O)C3CCCO3)nc(N)c2cc1OC (stereo not given) 35.5 µM, COCCCn1cnc2oc3nc4ccccc4nc3c2c1=O 35.5 µM, COC(=O)C1=CN(Cc2ccc(OC)cc2)C=C(C(=O)OC)C1c1ccsc1 25.1 µM, O=C(O)C(=O)/C(=C\c1cccc(Cl)c1)c1ccc2ccccc2n1 28.2 µM, Nc1cc(C(=O)O)c(Oc2ccc(Cl)cc2Cl)cc1C(=O)O 35.5 µM, O=c1c(-c2nc3ccccc3s2)cccn1Cc1ccc(Cl)cc1 10 µM, Cc1ccc(-c2cc(C(=O)NCCCn3ccnc3)c3ccccc3n2)s1 28.2 µM, O=C(c1cc2c(ccc3ccccc32)oc1=O)N1CCCC1 31.6 µM, Cc1ccc(-c2cn3cccnc3n2)cc1 35.5 µM, CC(=O)Nc1cc2c(ccc3ccccc32)oc1=O 25.1 µM, O=c1c(-c2nc3ccccc3s2)cccn1Cc1ccccc1 39.8 µM, FC(F)(F)Oc1ccc(-c2cn3cccnc3n2)cc1 35.5 µM, Cc1cccc(-n2c3nc(=O)[nH]c(=O)c-3cc3c(C)nn(-c4ccccc4)c32)c1C 22.4 µM, O=C(NCCc1ccccc1)c1cnc2ccccn2c1=O 25.1 µM, CCC(C)n1c(-c2cccs2)nc2nc3ccccc3nc21 (stereo not given) 35.5 µM, CC(C)c1cc(NCCCN2CCOCC2)n2c(nc3ccccc32)c1C#N 31.6 µM, Cc1ccc(Cn2cccc(-c3nc4ccccc4s3)c2=O)cc1 28.2 µM, CC(=O)Nc1cc2ccc(OC(C)=O)cc2oc1=O 35.5 µM, COc1cc(=O)n(C)c2cc(N(C)C)ccc12 31.6 µM, N#Cc1c(C(F)(F)F)cc(-c2cccs2)nc1SCc1cccnc1 35.5 µM, COC(=O)C1=CN(Cc2ccc(OC)cc2)C=C(C(=O)OC)C1c1cccs1 25.1 µM, Cc1ccc2nc3c(cc(C(=O)NCCCn4ccnc4)n3C)c(=O)n2c1 35.5 µM, CCOC(=O)c1cc2c(ccc3ccccc32)oc1=O 35.5 µM, Cc1cc(NCCCN2CCOCC2)n2c(nc3ccccc32)c1C#N 31.6 µM
